Measured values from PubChem BioAssay AID2314 (National Center for Advancing Translational Sciences (NCATS), 2010).
Out of some 300,000 compounds screened, about 37,000 (12%) were called active. The sample holds actives, similar compounds and a random draw of the others, so the mix is not that of the screen. Rule as the data show it: active = max response mostly above about 13% (no sharp cut-off); inactive = mostly below about 14%.

Experiment: Cycloheximide Counterscreen for Small Molecule Inhibitors of Shiga Toxin; also: read at 38.3 µM for the half of the compounds with a filed dose; 0% is about no effect
Conditions: cell reporter, cycloheximide protein synthesis inhibition counterscreen; active compounds read high

| SMILES | max response |
| --- | --- |
| CS(=O)(=O)c1ccc2nc(NC(=O)c3ccc(N4CCCC4=O)cc3)sc2c1 | -2.38% (inactive) |
| Cc1ccc(S(=O)(=O)N2CCN(C(=O)CSc3cc(C)ccc3C)CC2)c(C)c1 | 12.6% (inactive) |
| N#CC1(C#N)C(C(=O)C23CC4CC(CC(C4)C2)C3)C12CCOCC2 (centres undefined) | 2.45% (inactive) |
| O=C(CSc1ccccc1)Nc1ccc(NC(=O)c2ccco2)cc1 | 16.6% (inactive) |
| Cc1cc(NC(=O)c2cnn3cccnc23)n(-c2ccccc2)n1 | 0.387% (inactive) |
| COc1ccc(N=Cc2c(O)[nH]c3ccccc23)cc1OC | 43.7% (active) |
| Cc1ccc(C(=O)NC(=S)Nc2ccccc2C)cc1 | 43.9% (active) |
| CCCCC(CC)CNCc1cccn1CCN1CCOCC1 (centres undefined) | -0.53% (inactive) |
| CC(=O)Nc1cccc(/C(C)=N/NC(=O)c2ccccc2Cl)c1 | 8.8% (inactive) |
| Cc1ccc(C(=O)Nc2nnc(-c3cccs3)s2)cc1C | 13.9% (inactive) |
| CCC1CCCCN1C(=S)Nc1ccc(C(C)=O)cc1 (centres undefined) | 8.58% (active) |
| O=C(CCSc1ccccc1)N1CCN(c2ccccc2F)CC1 | 48.8% (active) |
| COc1ccc(NC(=O)COC(=O)c2ccc(NS(=O)(=O)/C=C/c3ccccc3)cc2)cc1 | 0.764% (inactive) |
| Cc1ccc(C(=O)NCCNC(=O)c2ccccc2)cc1 | 2.82% (inactive) |
| O=C(CSC1=Nc2ccccc2C2=NC(CC(=O)NCc3ccco3)C(=O)N12)NCc1ccco1 (centres undefined) | 6.84% (inactive) |
| O=S1(=O)C=C(SCCN2CCCC2)c2ccccc21 | 4.83% (inactive) |
| c1ccc2c(C[n+]3csc4ccccc43)cccc2c1 | 9.31% (inactive) |
| CC(=O)Cn1cnc2c(cnn2-c2ccccc2)c1=O | 20.7% (active) |
| COc1ccc(N2CCN(C(=O)c3ccc(N4CCCCS4(=O)=O)cc3)CC2)cc1 | -2.57% (inactive) |
| COc1cccc(C(=O)c2sc3nc(-c4ccccc4)cc(C(F)(F)F)c3c2N)c1 | 10.5% (inactive) |
| Cc1ccc(-c2nnc(SCC(=O)N/N=C/c3cccs3)n2-c2ccc(C)cc2)cc1 | -2.1% (inactive) |
| CC1CCCC(NC(=O)CN2CCN(Cc3ccc(Cl)cc3)C2=O)C1C (centres undefined) | -4.51% (inactive) |
| CCOC(=O)N1CCN(C(=O)CNC(=O)Cc2ccc(Cl)cc2)CC1 | -1.82% (inactive) |
| CC(=O)Nc1sc2c(c1C(c1cccc(F)c1)N1CCN(CCO)CC1)CCCC2 (centres undefined) | -2.8% (inactive) |

| SMILES | max response |
| --- | --- |
| CCCc1cc(C(=O)N2CCCC(CO)(CCCc3ccccc3)C2)n(C)n1 (centres undefined) | 9.31% (inactive) |
| O=C(OCC#CCSc1nnc(-c2ccncc2)o1)c1sc2ccccc2c1Cl | -4.75% (inactive) |
| CC(C)Oc1ccc(C(CC(=O)N2CCOCC2)C(C)C)cc1 (centres undefined) | 0.501% (inactive) |
| COc1cc(NC(=O)C2CCN(c3cnccn3)CC2)cc(OC)c1 | -1.38% (inactive) |
| COc1ccc(CCNC(=S)N2CCN(S(=O)(=O)c3ccc(Cl)cc3)CC2)cc1 | -4.46% (inactive) |
| Cc1ccc(C(=O)O/N=C(\N)c2ccccn2)cc1Cl | 13.6% (inactive) |
| CCOC(=O)/C(C#N)=C\c1c(C)cc(C)c(COC(C)=O)c1C | 0.938% (inactive) |
| COc1ccc(N(CC(=O)NCC2CCCO2)C(=O)CCC(=O)Nc2nccs2)c(OC)c1 (centres undefined) | -4% (inactive) |
| CC(=O)NC(=S)NNC(=O)c1ccc(Br)cc1 | 12.5% (inactive) |
| COc1cc(OC)cc(C(=O)OCC(=O)Nc2sccc2C(N)=O)c1 | 16.2% (active) |
| CCCOc1cccc(C(=O)Nc2ccccc2C(=O)N2CCN(C)CC2)c1 | -0.829% (inactive) |
| COc1ccc(-n2c(-c3ccc(OC)c(OC)c3)n[nH]c2=S)cc1 | -1.61% (inactive) |
| O=C(N/N=C/c1cccc2cccnc12)[C@H]1C[C@@H]1c1ccccc1 | 8.61% (inactive) |
| COc1ccc(N2CCN(C(=O)CCc3nc(-c4ccc(C)cc4)no3)CC2)cc1 | -3.69% (inactive) |
| COc1ccc(-c2cn3ccc(C)cc3n2)cc1 | -1.85% (inactive) |
| CCOC(=O)C1=C(N)N(c2ccc(C)cc2)C2=C(C(=O)CCC2)C1c1cccs1 (centres undefined) | 5.25% (inactive) |
| CC(=O)c1c(C)oc2ccc(NS(=O)(=O)c3ccccc3)cc12 | -4.79% (inactive) |
| CCC1(CC)NC(=O)N(Cc2nc3ccccc3s2)C1=O | 19.8% (active) |
| CCNC(=S)NNC(=O)c1ccc2ncccc2c1 | 23.2% (inactive) |
| CCc1ccc(CNC(=O)C2CC(=O)N(CCc3ccc(C)cc3)C2)cc1 (centres undefined) | 0.654% (inactive) |
| CC(c1ccccn1)N(C)C(=O)c1ccc2nc(Cc3cccc(Cl)c3)oc2c1 (centres undefined) | 52.7% (active) |
| CC(C)CCn1cnc2c1c(=O)n(CC(=O)NC(N)=O)c(=O)n2Cc1ccccc1 | -9.03% (inactive) |
| CCCCC[C@H]1CN(C2CCCCC2)C(=O)[C@@H]1CC(=O)NCc1ccc(OC)cc1 | -1.9% (inactive) |
| COC(=O)c1nc(NC(=O)c2ccc(C(C)(C)C)cc2)n[nH]1 | 4.76% (inactive) |

| SMILES | max response |
| --- | --- |
| CC[C@H](C)[C@H](NC(=O)[C@H](CCCNC(=N)N)NC(=O)[C@H](CCCNC(=N)N)NC(=O)[C@H](CC(C)C)NC(=O)[C@H](Cc1ccccc1)NC(=O)CNC(=O)CNC(=O)[C@@H](N)Cc1ccc(O)cc1)C(=O)N[C@@H](CCCNC(=N)N)C(=O)N1CCC[C@H]1C(=O)N[C@@H](CCCCN)C(=O)N[C@@H](CC(C)C)C(=O)N[C@@H](CCCCN)C(=O)N[C@@H](Cc1c[nH]c2ccccc12)C(=O)N[C@@H](CC(=O)O)C(=O)N[C@@H](CC(N)=O)C(=O)N[C@@H](CCC(N)=O)C(=O)O | -3.93% (inactive) |
| O=C(Nc1nnc(C2CC2)s1)C1=NN(C2CCS(=O)(=O)C2)C(=O)CC1 (centres undefined) | -6.02% (inactive) |
| COc1ccc(CN2C(=O)C(C)S/C2=N/N=C/c2ccco2)cc1 (centres undefined) | 31.9% (active) |
| O=S(=O)(c1ccc(Br)cc1)N1CCC(c2nc3ccccc3[nH]2)CC1 | -3.07% (inactive) |
| Cc1cc(=O)[nH]c(Nc2cccc(Br)c2)n1 | -1.7% (inactive) |
| O=C(CC1SC(=Nc2ccccc2)N(Cc2ccccn2)C1=O)Nc1cccc(Cl)c1 (centres undefined) | 14.9% (active) |
| COc1cc(NC(=O)C2=CC(c3ccc(C)cc3)=NS(=O)(=O)N2C)cc(OC)c1OC | -1.64% (inactive) |
| Cc1cccc(NC(=O)CN2CCCN(S(=O)(=O)c3ccc(Br)s3)CC2)c1 | 19.9% (inactive) |
| CCOc1cc(/C=N/Nc2cc(C)nc3ccc(C)cc23)ccc1O | 17.3% (active) |
| CCc1nc2cccnc2n1-c1ccc(C(=O)O)cc1 | -1.63% (inactive) |
| COc1ccccc1Nc1nc(N)nc(CN(C)C2CCCCC2)n1 | -1.19% (inactive) |
| CN(CCNC(=O)c1cc2c(-c3ccccc3F)nn(C)c2s1)C1CCCCC1 | -2.34% (inactive) |
| O=C(CN1CCOCC1)N1CCCc2c1c(=O)oc1ccc(OCc3ccccc3)cc21 | -7.12% (inactive) |
| CCN(C(=O)CSc1ncn[nH]1)c1cccc2ccccc12 | 4.43% (inactive) |
| CC(=O)c1cc2c(cc1NC(=O)Cn1nc(-c3ccc(F)cc3)ccc1=O)OCO2 | 0.865% (inactive) |
| Cc1cccc(-c2noc(CCC(=O)NC3CCCC3)n2)c1 | 2.28% (inactive) |
| CC1CCCCC1NC(=O)CO/N=C/c1ccc(OC(F)F)cc1 (centres undefined) | 1.26% (inactive) |
| CCOc1ccc(S(=O)(=O)Nc2ccc(OC)nc2)cc1 | -3.62% (inactive) |
| O=C(NCc1ccccn1)c1ccc2nc(-c3ccco3)c(-c3ccco3)nc2c1 | 0.719% (inactive) |
| Cc1ccc2c(c1)C1CN(C)CCC1N2S(=O)(=O)c1ccc(Oc2ccc([N+](=O)[O-])cc2)cc1 (centres undefined) | -3.12% (inactive) |
| O=C(c1ccccc1)c1ccc(C(=O)N2CCN(c3ccccc3)CC2)cc1 | 11.3% (inactive) |
| CSc1nnc(-c2ccc(C(F)(F)F)cn2)o1 | 15.3% (active) |
| O=C(c1cc(-c2ccc(O)cc2)on1)N1CCCc2ccccc21 | 32.9% (active) |
| CN(C)c1cc(-c2ccc(F)cc2)oc(=O)c1Cl | 2.21% (inactive) |

| SMILES | max response |
| --- | --- |
| Cc1ccc(C(=O)Cn2cccn2)cc1 | 6.54% (inactive) |
| CCOc1ccc(CC(=O)NC2CCN(Cc3ccccc3)CC2)cc1 | 4.32% (inactive) |
| O=C(Cc1ccccc1Cl)N1CCOCC1 | -3.01% (inactive) |
| COc1ccc(C)cc1NC(=O)CN(C)S(=O)(=O)c1ccc2c(c1)n(C)c(=O)c(=O)n2C | 0.886% (inactive) |
| CCC(=O)NCCc1nc2ccccc2n1CC | -2.66% (inactive) |
| O=C(O)/C=C/c1cn(-c2ccccc2)nc1-c1cccs1 | 20.8% (active) |
| CC(C)C[C@@H](NC(=O)[C@H]1CCCN1C(=O)Cc1ccccc1)C(N)=O | 8.92% (inactive) |
| CCCCNC(=O)N(O)C1N(/N=C/c2ccc(N(C)C)cc2)C(=S)SC1(C)C (centres undefined) | -1.87% (inactive) |
| Cc1n[nH]c(=O)n1-c1ccc(C(C)C)cc1 | 4.16% (inactive) |
| COc1cccc(-n2cc3c(c2-c2ccccc2)c(=O)n(C)c(=O)n3C)c1 | 57.2% (active) |
| Cc1c(C)c(C)c(S(=O)(=O)NCCc2ccccn2)c(C)c1C | -3.58% (inactive) |
| COc1ccc(C(C(=O)NC(C)(C)C)N(C(=O)Cn2nnc3ccccc32)c2ccc(C(C)=O)cc2)cc1O (centres undefined) | 14.1% (active) |
| CCN(CC(=O)NCCCN1CCOCC1)S(=O)(=O)c1cc(Cl)ccc1Cl | 5.99% (inactive) |
| C#CCOc1ccccc1/C=C1/C(=O)ON=C1C | 7.98% (inactive) |
| O=C(CCS(=O)(=O)c1ccccc1)Nc1nc2c(s1)CCCC2 | 5.94% (inactive) |
| COc1ccc(Nc2nc(=O)[nH]nc2C)cc1 | -2.63% (inactive) |
| Cc1ccc(OCC(=O)Nn2cnc3ccccc32)cc1 | 8.71% (inactive) |
| Cc1cccc(NC(=O)Cn2cc(C(=O)c3ccco3)c3ccccc32)c1 | -2.38% (inactive) |
| COc1cc2c(cc1OC)C(C)N(S(=O)(=O)c1cnc(Cl)c(Cl)c1)CC2 (centres undefined) | 11.2% (inactive) |
| O=C(O)CCCN1C(=O)c2ccccc2Sc2ncccc21 | -1.01% (inactive) |
| Cc1ccc(C)c(N2CCN(C(=O)CCc3nc4ccccc4[nH]3)CC2)c1 | -4.18% (inactive) |
| O=C(CNC(=O)c1ccc(F)cc1)c1ccccc1 | 30% (active) |
